# High-throughput results as filed in PubChem BioAssay.
# GLP1R inv ag: inverse agonists of human GLP-1 receptor; HEK293 GLP-1R CRE-luciferase, luminescence, 24 h; GLP-1R form is constitutively active; Potency, µM (highest dose often 38.3 µM), without a hit: top-dose activity change, negative = inhibition, usual class: inhibitors; hit rate 1.6% among 410,000; AID 624417; P43220; further: on the % scale 0 is the no-effect control and ±100 the full control effect; nearly all actives have a fitted effect of over 55% in size
# Target sequence (P43220 whole entry, looked up): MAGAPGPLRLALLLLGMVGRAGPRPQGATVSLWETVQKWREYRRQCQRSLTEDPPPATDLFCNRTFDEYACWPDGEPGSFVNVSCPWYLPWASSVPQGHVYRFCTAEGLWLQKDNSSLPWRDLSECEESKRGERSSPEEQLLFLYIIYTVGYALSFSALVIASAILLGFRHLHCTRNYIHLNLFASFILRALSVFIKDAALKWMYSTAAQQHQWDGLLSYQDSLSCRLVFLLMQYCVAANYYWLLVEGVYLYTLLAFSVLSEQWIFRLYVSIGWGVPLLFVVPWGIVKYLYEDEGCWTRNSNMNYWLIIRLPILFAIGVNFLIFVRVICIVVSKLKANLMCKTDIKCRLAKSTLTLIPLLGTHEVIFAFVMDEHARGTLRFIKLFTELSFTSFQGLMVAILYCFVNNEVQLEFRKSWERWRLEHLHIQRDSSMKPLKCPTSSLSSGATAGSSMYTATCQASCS
#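 HEK293 cells stably co-expressing a cAMP-responsive luciferase reporter and constitutively active GLP-1R were seeded, incubated 12 h, then exposed to compounds for 24 h at 37 C. Luminescence was read 12 min after detection reagent; inverse agonists lower signal.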
# GLP-1R agonist: agonists of human GLP-1 receptor. P43220. HEK293 GLP-1R CRE-luciferase, luminescence, 4-6 h; cells express a hypersensitive GLP-1R form. Potency, µM (series often up to 45.6 µM), inactives show at the top dose activation, hits mostly activators. hit rate 0.007% among 380,000; further: % of control where 0% means no effect
# PTHR1 agonist: agonists of human PTHR1 parathyroid hormone receptor | Potency, µM (highest dose often 115 µM), for inactives: at the highest dose activation, most hits filed as activators | hit rate 0.075% among 410,000 | Q03431 | HEK293 GP2 PTHR1 cells, GloSensor cAMP luminescence, 1 h; further: nearly all actives have a fitted effect of over 55% in size
#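 HEK-293-derived GP2 cells expressing PTHR1 and a GloSensor cAMP reporter, 3,000/well, plated overnight, given luciferin plus IBMX (each 0.5 mM as added) for 1 h at 37 °C, then compound for 1 h at 37 °C. Luminescence was read after 15 min at room temperature.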
# HEK293 tox: cytotoxic in the GLP-1 receptor inverse agonist counter-screen; AID 624418; Potency, µM (doses to about 38.3 µM), inactives show at the top dose activity change, negative = inhibition, most hits filed as inhibitors; HEK293 cAMP-luciferase reporter cells, luminescence, 24 h; hit rate 0.13% among 410,000;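 further: loss of luciferase light is scored as toxicity; on the % scale 0 is the no-effect control and ±100 the full control effect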
#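 Compound-treated cells are incubated 24 hr at 37 deg C under 5% CO2 after a 12 hour attachment period, then luciferase detection reagent is added and luminescence is measured following 12 min at room temperature; lowered signal indicates toxicity.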
# * marks the source's active call; other numbers are inactive results; i = inactive; ? = inconclusive; nt = no result shown; [ ] = another dose, or the depositor's remark. Rows were chosen to be rich in hits. Some 1.7% of all compounds tested hit in one or more screens of this group. The call rests on the fitted dose curve; in most records, active means well fitted curve in the direction sought with a large enough effect; inconclusive means small, poorly fitted or top-dose-only effect, or another doubt; inactive means no such curve, though single readings can be large; an effect the other way counts as inactive or inconclusive. Potency means the concentration at half of the fitted maximal effect.
SMILES,GLP1R inv ag,GLP-1R agonist,PTHR1 agonist,HEK293 tox
CCc1nc2ccccc2n1CCCCOc1ccc(Cl)cc1,?,nt,i,24%
Cc1cccc(C)c1NC(=O)C1CCCN1S(=O)(=O)c1ccccc1 (configuration not stated),-4%,6%,-7%,-4%
COc1ccc(-c2onc(C)c2C)cc1S(=O)(=O)NCc1ccc(Br)cc1,-25%,nt,-38%,-11%
Cc1ccc2c(c1)c1c(n2CC(O)CNC2CCCC2)CCCC1 (configuration not stated),11µM*,-1%,i,?
CCCCCOc1ccc(CSCCNC(=S)Nc2ccccc2)cc1,?,-4%,-21%,-7%[1.53 µM]
O=C(Nc1ccc(Cl)c(S(=O)(=O)N2CCOCC2)c1)c1ccc2c(c1)OCO2,11µM*,0%,-47%,-17%
O=C(Cc1cnn(-c2ccccc2)c1)c1ccc(O)c(O)c1O,5%,2%,-28%,-14%
CC(C)Cc1ccc(C(C)C(=O)Nc2cccnc2)cc1 (configuration not stated),7.9µM*,-7%,-33%,-18%
COc1ccccc1CNC(=O)c1cc2ccc3ccc(C)[nH]c3c2n1,10µM*,-2%,-25%,-8%
Cc1ccc(NC(=O)N2CCN(c3ccc(Cl)c(Cl)c3)CC2)cc1,?,nt,-90%,-8%
CC(C)(CC(=O)NCc1ccc(Cl)cc1Cl)CC1=NS(=O)(=O)c2ccccc2N1,8.9µM*,-3%,-39%,?
Cc1ccccc1CN1C(=O)c2ccccc2C1c1nnnn1C(C)C (configuration not stated),2%,5%,-9%,3%
O=C(NCC(c1cccs1)N1CCOCC1)c1cn(-c2ccccc2)nc1-c1ccc(Cl)cc1 (configuration not stated),-16%,-9%,i,9%
COc1ccnc(CSC(N)=Nc2ccccc2C(F)(F)F)c1,-2%,1%,-14%,-1%
COc1cccc2c1C(CCCC(=O)O)CCC2 (configuration not stated),9%,5%,-9%,0%
CN(C(=O)CSc1nnc(-c2ccc([N+](=O)[O-])cc2)o1)c1ccccc1,13%,nt,-27%,18%
O=C(Nc1ccc(Cn2cccn2)cc1)c1ccc(COc2ccc(Br)cc2)cc1,4%,-7%,-8%,5%
Oc1ccc2ccccc2c1N=Nc1ccccc1F,16%,1%,i,-12%
Cc1ccc(S(=O)(=O)N2CCC(C(=O)NCc3ccccc3CN3CCCC3)CC2)cc1C,4.5µM*,0%,i,-27%
Clc1cccc(-c2nc(NCCCN3CCOCC3)c3ccccc3n2)c1,10µM*,3%,i,-8%
CC1CCN(c2ccc(C(=O)Nc3ccc4c(c3)OCO4)cc2[N+](=O)[O-])CC1,6.3µM*,1%,-36%,-25%
C=C1CCC(O)C/C1=C/C=C1\CCC[C@]2(C)[C@@H]([C@H](C)/C=C/[C@H](C)C(C)C)CC[C@@H]12 (some centres not stated),nt,17%,nt,nt
Cn1c(Cc2cccs2)nnc1SCC(=O)N1CCCc2ccccc21,-9%,-5%,i,-14%
COc1ccc(-c2cc(C3CCN(CC(O)C(F)(F)F)CC3)[nH]n2)cc1 (configuration not stated),-23%,-5%,-23%,11%
C=CCN(C(=O)c1cccc(S(=O)(=O)N2CCN(C)CC2)c1)c1nc(-c2ccccc2)cs1,11µM*,3%,-29%,-3%
SMILES,GLP1R inv ag,GLP-1R agonist,PTHR1 agonist,HEK293 tox
COC(=O)c1ccccc1S(=O)(=O)NNC(=O)C12CC3CC(CC(C3)C1)C2,-12%,-4%,16%,4%
Cc1ccc(C)c(NC(=O)CCN2CCc3ccccc3C2)c1,11µM*,6%,i,3%
CC(C)(C)c1ccc(C(CC(=O)O)NC(=O)c2ccccc2F)cc1 (configuration not stated),0%,1%,i,0%
Cc1sc(NC(=O)c2ccco2)c(C(c2cccnc2)N2CCC(C)CC2)c1C (configuration not stated),8.9µM*,-3%,-23%,-28%
CN(CC(=O)NC(=O)NCc1ccccc1)Cc1cccc(Cl)c1Cl,10µM*,0%,i,-23%
COc1ccccc1C1c2ccc3ccccc3c2Oc2ncn(CCN(C)C)c(=N)c21 (configuration not stated),2.8µM*,22%,i,?
Cc1nn(C(C)(C)C)c(OC(=O)c2ccc3c(c2)OCO3)c1S(=O)(=O)c1ccccc1,10µM*,-6%,-1%[57.5 µM],-6%
Cc1nc(-c2cccc(NC(=O)Nc3ccc([N+](=O)[O-])cc3)c2)no1,3.5µM*,-8%,-44%,?
CCn1c(CSCc2ccc(F)cc2)nnc1SCC(=O)N1CCN(c2ccccc2)CC1,?,-7%,-49%[57.5 µM],-23%
Cc1nn(C(C)(C)C)c(OC(=O)c2ccc3c(c2)OCO3)c1Sc1ccccc1,4.5µM*,-5%,-1%,-5%
CC(C)(C)OC(=O)N1CCC2(CC1)Oc1ccc(F)cc1C(=O)C21CC(c2ccccc2)=NO1 (configuration not stated),11µM*,7%,i,6%
Cc1ccc(S(=O)(=O)NCC(=O)OCC(=O)N2CCN(C(=O)c3ccco3)CC2)cc1C,0%,2%,-17%,-3%
CN(CC(=O)Nc1ccc(F)cc1)C(=O)COc1ccc(C(=O)c2ccccc2)cc1,10µM*,0%,i,-24%
Cc1cccc(NC(=O)Nc2nnc([C@H]3C[C@H](O)[C@@H](CO)O3)s2)c1,18%,9%,i,-5%
COc1ccc(-c2coc3c(C(=O)NCCN(C)C)cccc23)c(C)c1,11µM*,3%,i,5%
CCCn1c(N2CCN(Cc3ccc(Cl)cc3)CC2)nc2ccccc21,11µM*,-6%,-36%,?
CCN(CC)CCNc1nc(-n2nc(C)cc2C)nc2sc3c(c12)CC(C)(C)OC3,4.5µM*,-2%,6%,?
CC(=O)c1sc2c(c1OC(=O)c1ccc(Cl)cc1Cl)c(=O)n(-c1ccccc1)c(=S)n2-c1ccccc1,7.9µM*,-7%,i,14%
COc1cccc(CNC(=O)C(Cc2ccccc2)n2cccc2)c1 (configuration not stated),?,18%,-1%,8%
Cc1cccc(NC(=O)CSc2nnc3scc(-c4ccccc4)n23)c1,23%,nt,-5%,-8%
Cc1ccc(N2C(=O)CC(N(CCc3ccccc3)C(=S)Nc3ccc(N(C)C)cc3)C2=O)cc1 (configuration not stated),4µM*,0%,i,-31%
COc1ccccc1-c1nnc(SCC(=O)Nc2ccc3[nH]c(=O)[nH]c3c2)n1N,14%,-5%,11%,3%
O=C1[C@H]2[C@@H](c3ccccc3)N[C@]3(CCCN(Cc4ccc(C(F)(F)F)cc4)C3=O)[C@H]2C(=O)N1Cc1ccccc1,11µM*,-4%,-46%,-1%
CCN1C=C(Cc2ccc(OC)cc2)C2=C(C1)C(c1ccc(OC)cc1)C(C#N)=C(N)O2 (configuration not stated),6.3µM*,3%,i,-2%
